MITF TRPM1 HTS – MITF TRPM1 promoter activation in melanoma cells | 0.75% of 300,000 active | activation, % at 12.5 µM | SK-MEL-5 TRPM1-promoter luciferase, 24 h; % of positive control, neutral wells = 0;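 active = mean activation of at least 80% with every replicate also reaching 80%; inconclusive = mean reaches 80% but some replicate falls short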;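 also: 0% = neutral control wells and 100% = parthenolide positive control wells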
Wnt act – activators of Wnt/beta-catenin signaling; activation, % at 9.35 µM; 1.2% of 300,000 active; Wnt/beta-catenin reporter cell assay, activator, plate reader; in the data active = activation above about 30%, passing the limit was not always enough; inconclusive = no clear call, values can overlap the other calls;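 also: 0% = neutral control wells and 100% = positive control wells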
HSF1 inhib – HSF1 inhibition; AID 2098; NIH3T3-HGL HSE-luciferase, MG132-induced, luminescence 8 h; active compounds read low; activity change, negative = inhibition, % at 7.5 µM (by protocol); 0.77% of 300,000 active;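 active = more than half of replicate wells show activity change below -50%, luminescence cut by over half; inconclusive = some wells, but at most half, below -50%; inactive = no replicate well below -50%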;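 also: luciferase reports HSF-1 transcriptional activity via heat shock element; 0% = median of DMSO wells and -100% = zero luminescence signal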
HSF1 activator – increases HSF-1 driven luciferase reporter signal; activation, % at 9 µM; 1.7% of 300,000 active; NIH3T3-HGL HSF-1 luciferase reporter, MG132, 8 h; 100% = twice DMSO control signal;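 active = mean replicate activation of at least 50% with a set share of replicates each reaching 50%; inconclusive = only one of those two conditions met; inactive = mean below 50% and too few replicates reaching it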;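 also: 0% = median of the neutral control wells and 100% = twice that signal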
esBAF inh – blocks esBAF chromatin remodeling in mouse ES cells; AID 602393; reporter increase, % at 12.5 µM; 2% of 350,000 active; Bmi1-luciferase knock-in reporter, 24 h; 100% = twice the neutral-well signal; in the data active = activation above about 40%; inconclusive = no clear call, values can overlap the other calls;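 also: 0% = median of the plate's neutral control wells and 100% = double that signal; a rise in the Bmi1 reporter signal indicates esBAF inhibition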
The depositor's hits bear a star; ? = inconclusive; . = no result given. Sampled rows, rich in hits. Any-hit rate of the full collection: about 3.8%.

SMILES	MITF TRPM1 HTS	Wnt act	HSF1 inhib	HSF1 activator	esBAF inh
c1ccc(SCc2nc(-c3cccnc3)no2)cc1	109*	.	38	47	13
O=C(Nc1ccccc1F)N1[C@H](CO)[C@@H]2c3ccccc3NC[C@@H]21	.	.	.	.	63*
CC=Cc1ccc2n(c1=O)C[C@@H]1[C@@H](CO)[C@H](C(=O)Nc3ccc(-c4ccccc4)cc3)N(CCC)[C@H]21 (mixture of isomers)	.	.	.	.	3
CCC(C)c1ccccc1N1CC(C(=O)NCCC2=CCCCC2)CC1=O (stereo not given)	-4	-2	.	.	7
COc1ccc(/C(C)=N/NC(=O)CNC(=O)/C=C\c2ccccc2)c(OC)c1	-6	-3	-66*	-69	-7
COc1cccc(-c2cc(C(=O)N3CCc4ccccc4C3)no2)c1	1	.	-2	10	0
O=C(c1cccnc1)N1CCCCN2[C@H](C1)[C@H](c1ccc(C#Cc3ccccn3)cc1)[C@@H]2CO	.	.	.	.	0
CCOc1ccccc1NC(=O)c1nc(S(=O)(=O)Cc2cccc(C)c2)ncc1Cl	-93	-13	?	-39	-51
COC(=O)c1ccc(-c2ccc(Cl)cc2)nc1C	93*	.	16	47	21
O=C(CN(C(=O)c1cc2c(s1)CCC2)C1CCCC1)NCc1cccs1	-5	50*	.	.	-1
CO[C@@H]1CN(C)C(=O)c2ccc(NC(=O)c3ccc(Oc4ccccc4)cc3)cc2OC[C@@H](C)N(C(C)=O)C[C@H]1C	.	.	.	.	11
O=C(Nc1nccs1)c1ccc2c(=O)n3c(nc2c1)CCCCC3	36	15	21	19	53*
Cc1cccc(-c2ocnc2C(=O)N2CCN(C(=O)c3cccs3)CC2)c1	-2	-4	-87*	-89	-1
C[C@@H]1CN([C@H](C)CO)C(=O)c2cc(NC(=O)c3ccncc3)ccc2O[C@@H](C)CCCCO[C@H]1CN(C)C(=O)Nc1ccc(F)cc1	.	.	.	.	-5
CCCOc1ccc2c(C)c(CC(=O)OC)c(=O)oc2c1	125*	.	7	31	68*
Nc1ccccc1C(=O)NN=Cc1cccc([N+](=O)[O-])c1	.	39*	.	.	?
Cc1noc(C)c1NC(=O)N(C)C[C@@H]1Oc2c(NC(=O)c3ccncc3)cccc2C(=O)N([C@H](C)CO)C[C@H]1C	.	.	.	.	-1
ClCC1CSC(=NC23CC4CC(CC(C4)C2)C3)O1 (stereo not given)	6	1	30	59*	.
Cc1c(/C(O)=C2/C(=O)C(=O)N(Cc3cccnc3)C2c2ccccn2)cnn1-c1ccccc1 (stereo not given)	-47	-11	-76*	-80	.
COCC(=O)N(C)C[C@@H]1Oc2ncc(C#Cc3ccc(OC)cc3)cc2C(=O)N([C@H](C)CO)C[C@H]1C	.	.	.	.	8
CCN(Cc1cnn(C)c1)C(=O)c1ccc2nc(Cc3ccccc3F)oc2c1	.	-1	.	.	21
CO[C@H]1CC[C@H]2CCOc3ccc(C#N)cc3C(=O)N(C)C[C@@H](OC)[C@H](C)C(=O)N(C)C[C@H]1O2	.	.	.	.	1
Cc1ccc(NC(=O)c2ccc(Nc3ccccc3F)nc2)cc1	41	38*	26	27	.
Cc1ccc(C(=O)Nc2ccc(S(=O)(=O)N3CCOCC3)cc2)cc1Br	.	41*	8	12	.
O=C1/C(=C/N(C(=O)c2ccco2)c2ccc(Cl)cc2)Sc2ccccc21	67	.	14	37	.
SMILES	MITF TRPM1 HTS	Wnt act	HSF1 inhib	HSF1 activator	esBAF inh
CCN=C1S/C(=C\c2ccc(-c3cccc(C(=O)O)c3)o2)C(=O)N1CC	68	.	-52*	-57	.
O=C(NCC[C@@H]1CC[C@H](NC(=O)C2CC2)[C@H](CO)O1)c1cc(Cl)cc(Cl)c1	.	.	.	.	0
C[C@H](CO)N1C[C@H](C)[C@H](CN(C)C(=O)CCC(F)(F)F)OCCCC[C@H](C)Oc2ccc(NS(=O)(=O)c3cn(C)cn3)cc2C1=O	.	.	.	.	-1
COc1cccc(/C=N/NC(=O)c2cccs2)c1	.	40*	15	63*	25
O=C(CSc1nnc2ccccn12)Nc1ccc2c(c1)OCO2	18	1	7	38	.
O=C(Nc1ccc(N2CCN(C(=O)c3cccs3)CC2)cc1)c1ccc([N+](=O)[O-])o1	-96	-9	10	22	-79
COc1ccc(C(=O)NCCNc2ccccc2[N+](=O)[O-])cc1	66	-3	5	-6	74*
CCCc1nc2ccc(NC(=O)c3cccs3)cc2c(=O)n1Cc1ccccc1Cl	6	-2	19	61*	.
Cc1cccc(NC(=O)c2ccc([N+](=O)[O-])s2)c1C	-8	3	17	56*	.
O=C(Cc1csc(NC(=O)Nc2cccc(Cl)c2)n1)NCc1cccnc1	32	-1	6	8	13
CS(=O)(=O)c1ccc(C(=O)OCC(=O)NC(=O)C2CCCCC2)cc1[N+](=O)[O-]	-64	12	42	70*	.
Nc1c2c(=O)oc(-c3ccccc3)cc2nn1-c1ccccc1	.	.	26	48	70*
COc1cccc(C(=O)OCC(=O)c2ccc(Br)s2)c1	6	2	21	12	3
Cc1ccc(CNC(=O)C2CCCN2C(=O)Nc2ccc(C)cc2)cc1 (stereo not given)	.	0	-3	2	-5
O=C(O)CC1=C(Nc2ccccc2)C(=O)N(c2ccccc2)C1c1ccc(F)cc1 (stereo not given)	70	-1	14	23	79*
CO[C@H]1CN(C)C(=O)c2cc(NC(=O)NC(C)C)ccc2OC[C@@H](C)N(Cc2ccc(-c3ccccn3)cc2)C[C@@H]1C	.	.	.	.	72*
Clc1ccc(-c2cnc3ccccc3n2)cc1	45	.	19	34	.
CNC(=S)N(CCc1c(C)[nH]c2ccc(OC)cc12)Cc1cc(OC)c(OC)c(OC)c1	-10	-2	-2	16	-7
O=C1/C(=C/c2ccc(O)cc2)COc2ccccc21	36	31*	-1	17	22
N#C/C(=C\c1c[nH]c2ccccc12)C(=O)NC1CCCC1	54	-1	11	19	21
CSc1cccc(NS(=O)(=O)c2cc(Br)cnc2N)c1	-5	-1	-61*	-70	0
O=C(C[C@@H]1CC[C@@H](NS(=O)(=O)c2ccccc2)[C@H](CO)O1)NCc1ccccc1F	.	.	.	.	3
O=C(COc1ccc2c(c1)OCO2)Nc1ccc(Cl)cn1	84*	18	2	29	46*
CC(C)C1Oc2ccccc2C(=O)N(CC(=O)c2ccc3c(c2)OCCO3)C1=O (stereo not given)	58	33*	14	30	71*
COc1ccc(-c2cc(C(=O)NC(Cc3cc4ccccc4[nH]3)C(=O)O)c(C)o2)cc1OC (stereo not given)	5	4	-7	-10	.
Cc1ccc(N=C2C(=S)N(c3ccc(C)cc3)C(=N)N2/N=C/c2ccc(Cl)cc2)cc1	.	.	67	108*	?
CC=Cc1ccc2n(c1=O)C[C@H]1[C@H](CO)[C@@H](C(=O)NCCC)N(C(=O)CC)[C@@H]21 (mixture of isomers)	.	.	.	.	3
CCC(=O)Nc1ccc2c(c1)OC[C@@H](C)N(CCc1ccccc1)C[C@@H](C)[C@@H](OC)CN(C)C2=O	.	.	.	.	-10
N/C(=N\OC(=O)/C=C/c1ccccc1Cl)c1ccncc1	?	13	19	27	.
